Sm TGR block – blocks Schistosoma mansoni thioredoxin glutathione reductase. 360,000 tested, 3% active. purified TGR, DTNB reduction, TNB absorbance 405 nm. AID 485364. Q962Y6. Potency, µM (highest dose often 114 µM), inactives show at the top dose activity change, negative = inhibition, most hits filed as inhibitors; note: potency is the fitted concentration of half-maximal effect; % is set by controls: 0 for no effect and ±100 for the full control effect; nearly all actives have a fitted effect of over 60% in size
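TGR 20 nM + NADPH 100 uM (dispensed conc.), cpd preinc 15 min RT; start with NADPH (500 uM addition) then DTNB (15 mM addition). Kinetic TNB absorbance, 405 nm filter. Four-parameter Hill fit across titration.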
LmPK inhibitor – LmPK (Leishmania mexicana) enzyme inhibition | Q27686 | purified LmPK, Kinase-Glo ATP luminescence, 1 h | Potency, µM (top dose mostly 57.5 µM), for the others: top-dose activity change, negative = inhibition, most hits filed as inhibitors | 290,000 tested, 0.37% active | AID 1721; note: potency is the fitted concentration of half-maximal effect; % is set by controls: 0 for no effect and ±100 for the full control effect
Target sequence (Q27686 whole entry, looked up): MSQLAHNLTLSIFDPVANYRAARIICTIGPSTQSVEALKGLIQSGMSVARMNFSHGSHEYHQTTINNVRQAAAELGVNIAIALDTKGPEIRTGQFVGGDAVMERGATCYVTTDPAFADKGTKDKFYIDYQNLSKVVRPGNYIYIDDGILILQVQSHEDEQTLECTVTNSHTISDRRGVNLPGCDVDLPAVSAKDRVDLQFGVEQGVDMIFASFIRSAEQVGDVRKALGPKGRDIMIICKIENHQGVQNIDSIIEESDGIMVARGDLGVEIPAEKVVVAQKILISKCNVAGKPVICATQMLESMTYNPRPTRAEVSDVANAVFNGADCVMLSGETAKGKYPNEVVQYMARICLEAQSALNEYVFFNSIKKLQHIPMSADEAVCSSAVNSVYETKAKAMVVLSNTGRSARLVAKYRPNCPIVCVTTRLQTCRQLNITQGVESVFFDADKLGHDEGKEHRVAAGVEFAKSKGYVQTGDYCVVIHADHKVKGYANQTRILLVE
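Screened at intermediate enzyme activity to detect both inhibitors and activators: LmPK at 0.1 nM, with a 0.5 nM enzyme column as activation reference. PEP 0.5 mM, ADP 0.1 mM; ATP detected by luminescence after 1 h.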
TbPYK inhibitor – blocks Trypanosoma brucei pyruvate kinase. Potency, µM (series often up to 76.8 µM), inactives show at the top dose activity, negative = inhibition, usual class: inhibitors. TbPYK enzyme, Kinase-Glo Plus ATP luminescence, 45 min. Q57TT1. 410,000 tested, 0.12% active. AID 624173; note: potency is the fitted concentration of half-maximal effect; % is set by controls: 0 for no effect and ±100 for the full control effect; nearly all actives have a fitted effect of over 50% in size
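Readout: single end-point luminescence (Kinase-Glo Plus, 10 min). Reaction conditions were TbPYK/substrate plus 130 uM ADP, 45 min at RT, pH 7.2 TEA buffer. No-enzyme wells served as controls, and data were normalized before concentration-response fitting.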
CHX counter – counter-screen for Shiga toxin inhibitors: cycloheximide protein synthesis inhibition; 300,000 tested, 12% active; max response, %; cell reporter, cycloheximide protein synthesis inhibition counterscreen; in the data active = max response mostly above about 13%, no sharp cut-off; inactive = mostly below about 14%; note: read at 38.3 µM for the half of the compounds with a filed dose; 0% is about no effect
Giardia FBPA inh – inhibitors of Giardia lamblia fructose-1,6-bisphosphate aldolase; purified Giardia FBPA; Potency, µM (series often up to 59.6 µM), for inactives: at the highest dose activity, negative = inhibition, most hits filed as inhibitors; 290,000 tested, 0.71% active; note: potency is the fitted concentration of half-maximal effect; % is set by controls: 0 for no effect and ±100 for the full control effect; nearly all actives have a fitted effect of over 55% in size
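Giardia FBPA (40 nM reagent) was preincubated 10 min at RT with compound (up to 57.5 uM final), then substrate plus GAPDH/TPI/NAD/arsenate coupling system with diaphorase/resazurin was added; resorufin fluorescence (525/598 nm) was read after 20 min.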
Shiga toxin inh – blocks Shiga toxin action in Vero cells; Vero cells, Shiga toxin protein synthesis inhibition reporter; inhibition, % at 38.7 µM; 290,000 tested, 9.2% active; AID 2315; in the data active = inhibition mostly above about 28%, no sharp cut-off; inactive = mostly below about 43%; note: 0% is about no effect
* marks the source's active call; other numbers are inactive results; [ ] = remark or other dose. The sample as a whole holds a higher share of hits than the screen did. Unless noted, calls come from the whole dose curve; as a rule, active = well fitted curve in the direction sought with a large enough effect; inconclusive = small, poorly fitted or top-dose-only effect, or another doubt; inactive = no such curve, though single readings can be large; an effect the other way counts as inactive or inconclusive.

`N#C/C(=C\c1ccc(O)c(O)c1)S(=O)(=O)c1ccccc1` gave Sm TGR block 45µM*, LmPK inhibitor -4%, TbPYK inhibitor -10%, CHX counter -2, Giardia FBPA inh inconclusive and Shiga toxin inh -4.
Screening COc1ccc(/C=C/C2=NN(Cc3ccccc3)C(=O)CC2)cc1 returned Sm TGR block -3%, LmPK inhibitor -17%, TbPYK inhibitor -4%, CHX counter -4, Giardia FBPA inh -6% and Shiga toxin inh 21.
Screening CCc1nc2cc3sc(CC)nc3cc2s1 returned Sm TGR block 10%, LmPK inhibitor 0%, TbPYK inhibitor 6%, CHX counter 25*, Giardia FBPA inh -11% and Shiga toxin inh 74*.
For CCOC(=O)CC(NC(=O)N1CCC(CN2CCC(C)CC2)CC1)c1ccccc1 (configuration not stated) the results were Sm TGR block 3% and TbPYK inhibitor 0%.
Cc1nnc(N2CCC(C(=O)NCc3ccc(F)cc3)CC2)c2nn(-c3ccc(Cl)cc3)c(C)c12 was read as Sm TGR block -10% and TbPYK inhibitor -2%.
`COC(=O)[C@H](C)NC(=O)C/C=C\[C@@H](C)[C@H]1C=C[C@H](O)[C@@H](CO)O1` gave Giardia FBPA inh -5%[12.9 µM].
CCOC(=O)c1ccc(NC(=O)CSc2nc(SC)ns2)cc1 was read as Sm TGR block 0%, LmPK inhibitor 0%, TbPYK inhibitor 1%, CHX counter 48*, Giardia FBPA inh -7% and Shiga toxin inh 60*.
`C/C(=N\NC(=O)c1cccs1)c1ccncc1` gave Sm TGR block -13%, LmPK inhibitor 0%, TbPYK inhibitor -1%, CHX counter 36*, Giardia FBPA inh 6% and Shiga toxin inh 107*.
`Cc1c(-c2nc(-c3cccnc3)no2)cccc1[N+](=O)[O-]` gave LmPK inhibitor -1%, TbPYK inhibitor -2%, CHX counter 24*, Giardia FBPA inh 13% and Shiga toxin inh 38.
COc1cc(OC)c(/C=N/NC(=O)c2ccncc2)c(OC)c1 was read as Sm TGR block 4%, LmPK inhibitor -2%, TbPYK inhibitor -2%, CHX counter -1, Giardia FBPA inh -14% and Shiga toxin inh -3.
For CN=c1scc(C)n1/N=C/c1cc(Br)c(O)c(Br)c1 the results were Sm TGR block -13%, LmPK inhibitor 12%, TbPYK inhibitor -2%, CHX counter 18*, Giardia FBPA inh 24% and Shiga toxin inh 51.
`CCCCOc1ccc(S(=O)(=O)Nc2ccc(-c3ccc(N4CCCCC4)nn3)cc2)cc1` gave Sm TGR block -2% and TbPYK inhibitor -1%.
Screening CC[C@H](C)[C@H](NC(=O)[C@H](Cc1ccc(O)cc1)NC(=O)[C@H](Cc1cnc[nH]1)NC(=O)[C@H](CCCNC(=N)N)NC(=O)[C@H](CC(C)C)NC(=O)[C@H](C)NC(=O)[C@H](CO)NC(=O)[C@H](Cc1ccc(O)cc1)NC(=O)[C@H](Cc1ccc(O)cc1)NC(=O)[C@H](CCCNC(=N)N)NC(=O)[C@H](C)NC(=O)[C@H](CCSC)NC(=O)[C@H](CC(=O)O)NC(=O)[C@H](CCC(=O)O)NC(=O)[C@H](C)NC(=O)[C@@H]1CCCN1)C(=O)N[C@@H](CC(N)=O)C(=O)N[C@@H](CC(C)C)C(=O)N[C@H](C(=O)N[C@H](C(=O)N[C@@H](CCCNC(=N)N)C(=O)N[C@@H](CCC(N)=O)C(=O)N[C@@H](CCCNC(=N)N)C(=O)N[C@@H](Cc1ccc(O)cc1)C(N)=O)[C@@H](C)O)[C@@H](C)CC returned CHX counter -1, Giardia FBPA inh 4% and Shiga toxin inh -7.
COc1ccccc1Cc1c(C2CCCCC2)nc2ccc(Br)cn12 was read as TbPYK inhibitor -1%.
For O=C(Cc1cccc(NC(=O)C2CCCN(C(=O)c3ccccc3)C2)c1)Nc1ccc(C(=O)N2CCOCC2)cc1 (configuration not stated) the results were TbPYK inhibitor 2%.
Screening CCOc1ccc(/C=N/NC(=O)CCC(=O)Nc2ccc(F)cc2)cc1 returned Sm TGR block 14%, LmPK inhibitor -6%, TbPYK inhibitor -13%, CHX counter 3, Giardia FBPA inh 6% and Shiga toxin inh 14.
Screening O=C(CN1C(=O)/C(=C\c2ccco2)SC1=S)Nc1ccc(O)cc1C(=O)O returned Sm TGR block 25µM*, LmPK inhibitor 16%, TbPYK inhibitor -19%, CHX counter 1 and Shiga toxin inh 8.
Screening NCCC[C@@H](CC(=O)N[C@@H]1CCCC[C@H]1C(=O)N[C@H](CC(=O)N[C@@H](CCC(=O)O)CC(=O)O)Cc1ccccc1)NC(=O)C[C@H](Cc1ccccc1)NC(=O)[C@@H]1CCCC[C@H]1N returned Giardia FBPA inh -22%.
CCN(CC)c1ccc2c(C)c(-c3ccc(N)cc3)c(=O)oc2c1 was read as Sm TGR block 8%, LmPK inhibitor 0%, TbPYK inhibitor 14%, CHX counter 27*, Giardia FBPA inh -4% and Shiga toxin inh 34*.
`Cc1ccc(-c2[nH]ncc2/C=N/n2c(COc3ccccc3)nc3ccccc3c2=O)cc1` gave Sm TGR block -1%, LmPK inhibitor -2%, TbPYK inhibitor -6%, CHX counter 29*, Giardia FBPA inh 8% and Shiga toxin inh 42.
For Cc1cc(C(=O)Nc2sc3c(c2C#N)CCCC3)no1 the results were Sm TGR block 3%, LmPK inhibitor -8%, TbPYK inhibitor -14%, CHX counter 37*, Giardia FBPA inh -3% and Shiga toxin inh 52*.
For Clc1ccc(-c2csc(Nc3ccccc3)[n+]2Cc2ccco2)c(Cl)c1 the results were Sm TGR block inconclusive, LmPK inhibitor 2%, TbPYK inhibitor -13%, CHX counter 48*, Giardia FBPA inh -14% and Shiga toxin inh 110*.
For Cc1ccc(-n2c(=O)cc(N3CCN(c4ccccc4Cl)CC3)[nH]c2=O)cc1 the results were Sm TGR block 2% and TbPYK inhibitor -11%.
COc1ccc(C(=O)/C=C/c2ccccc2C(F)(F)F)cc1 was read as Sm TGR block 3%, LmPK inhibitor 2%, TbPYK inhibitor 1%, CHX counter 26*, Giardia FBPA inh -2% and Shiga toxin inh 29.
For COc1ccc(NC(=S)NCc2ccc(Cl)cc2)c(OC)c1 the results were Sm TGR block -22%, LmPK inhibitor -2%, TbPYK inhibitor 1%, CHX counter 15* and Giardia FBPA inh -12%.
Screening Cn1cc(C(=O)N/N=C/C(Br)=C/c2ccccc2)ccc1=O returned Sm TGR block inconclusive, LmPK inhibitor 1%, TbPYK inhibitor -8%, CHX counter 2, Giardia FBPA inh -7% and Shiga toxin inh 15.
`C/C(=N\Nc1ccc(C(F)(F)F)cn1)c1ccncc1` gave Sm TGR block 1%, LmPK inhibitor 1%, TbPYK inhibitor 0%, CHX counter 24*, Giardia FBPA inh -28% and Shiga toxin inh 101*.
O=C(CSc1nc2ccccc2[nH]1)c1ccco1 was read as Sm TGR block inconclusive, LmPK inhibitor -13%, TbPYK inhibitor -5%, CHX counter 28*, Giardia FBPA inh inconclusive and Shiga toxin inh 106*.
O=c1cnc2cnc(OCc3ccccc3)nc2n1CCc1ccccc1 was read as TbPYK inhibitor 2% and Giardia FBPA inh -1%.
For COC(=O)N/N=C\c1ccccc1OC/C=C/c1ccccc1 the results were Sm TGR block -5%, LmPK inhibitor 3%, TbPYK inhibitor 0%, CHX counter 32*, Giardia FBPA inh 9% and Shiga toxin inh 39.
For COc1ccc(C(=O)O/N=C(\N)c2ccccc2)cc1 the results were Sm TGR block 15%, LmPK inhibitor inconclusive, TbPYK inhibitor inconclusive, CHX counter 3, Giardia FBPA inh -1% and Shiga toxin inh -15.
For COCCNc1ncnc2c1cnn2-c1cc(Cl)ccc1C the results were Sm TGR block 10% and TbPYK inhibitor 9%.
For COc1cc(CNCCO)ccc1OCCc1ccccc1 the results were Sm TGR block 8%, LmPK inhibitor -2%, TbPYK inhibitor 4%, CHX counter 13*, Giardia FBPA inh 10% and Shiga toxin inh 11.

Compound activity as filed in PubChem.
